Measured values: PubChem BioAssay AID2289 (National Center for Advancing Translational Sciences (NCATS), 2010)
Out of some 340,000 compounds screened, about 3,300 (0.97%) were called active. Inconclusive results (about 9%) are left out. The call rests on the fitted dose curve; in most records, active means well fitted inhibition curve with a large enough effect; inconclusive means small, poorly fitted or top-dose-only effect, or effect the other way; inactive means flat fitted curve, though single readings scatter. Some of the results follow.

assay: qHTS Assay for Modulators of miRNAs and/or Inhibitors of miR-21; settings: HeLa miR-21-FLuc reporter, luciferase luminescence, 48 h; actives lower the signal; further: nearly all actives have a fitted effect of over 55% in size
How it was run: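 Luminescence from a firefly luciferase reporter carrying a miR-21 binding site downstream, stably expressed under a CMV promoter in HeLa cells that make miR-21 endogenously, reports miRNA modulation after 48 h compound exposure up to approximately 40uM final.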
Potency means the concentration at half of the fitted maximal effect.

Potency, active:
CC(=O)COc1ccc2c3c(c(=O)oc2c1C)CCCCC3 3.29 µM
Cc1cccc(-c2noc(-c3ccc(Cl)cc3[N+](=O)[O-])n2)c1 1.17 µM
CS(=O)(=O)N1N=C(c2ccc(Br)cc2)CC1c1ccc2c(c1)OCO2 (stereo not drawn) 0.927 µM
Cc1nc2ccc(NC(=O)c3ccccc3)cc2s1 5.85 µM
CC(=O)N1N=C(c2ccc(C)cc2)CC1c1ccc2c(c1)OCO2 (stereo not drawn) 7.36 µM
C=CCSc1nnc(-c2ccc([N+](=O)[O-])cc2)o1 6.56 µM
O=C(COc1ccc2c(c1)OCO2)Nc1ccc(Cl)cn1 2.07 µM
CCNC(=S)/N=C(\N)Nc1nc(C)c2cc(C)ccc2n1 5.85 µM
Fc1ccc(-c2nnc(Cc3ccc(Cl)cc3)o2)cc1 10.4 µM
CCOc1ccccc1NC(=O)CN1C(=O)CC(c2ccc(C)c(C)c2)=Nc2ccccc21 8.26 µM
Cc1ccc(C2=NN(S(C)(=O)=O)C(c3ccc4c(c3)OCO4)C2)cc1 (stereo not drawn) 0.521 µM
Nc1ccc2nc(-c3ccc(Cl)cc3)[nH]c2c1 6.56 µM
Cc1nnc(SCc2ccccc2Cl)c2cc3occc3n12 11.7 µM
C/C(=N/NC(=O)c1ccoc1C)c1cccc(NC(=O)C(F)(F)F)c1 1.65 µM
Cn1c(SCc2ccccc2Cl)nc2ccccc21 3.29 µM
Cc1nc2ccc(C(=O)Nc3ccccc3Cl)cc2s1 3.69 µM
COc1ccc(NC(=O)c2coc3ccccc23)cc1OC 9.27 µM
CCOC(=O)CCSc1nc(C)c2cc(OC)ccc2n1 8.26 µM
COC(=O)c1ccc(CSC2=NCCS2)cc1 4.65 µM
O=C(N/N=C/c1ccncc1)c1cccs1 5.21 µM
C/C(=N/NC(=O)c1ccoc1C)c1cccc(NC(=O)C2CC2)c1 1.65 µM
COc1ccccc1NC(=O)COc1ccc(CO)cc1Cl 5.85 µM
Cc1ccc(/C=N/N=C/c2ccc(C)s2)s1 0.927 µM
CC(=O)c1c(C)nc(-c2ccc(Cl)cc2)nc1N 1.65 µM
CCOC(=O)c1cc(C(=O)Nc2cccc(C)c2)nn1C 1.31 µM
O=C(NCC1CCCO1)c1cc(-c2ccccc2)on1 (stereo not drawn) 7.36 µM
COc1ccc2nc(-c3ccccc3)cc(OC)c2c1 14.7 µM
O=C(Nc1ccc(SC(F)(F)F)cc1)c1ccccn1 0.369 µM
CCC(C(=O)N1CCN(c2cccc(C)c2C)CC1)n1nc(C)c2sc3ccccc3c2c1=O (stereo not drawn) 8.26 µM
Cc1occc1C(=O)N/N=C/c1ccc(-c2ccccc2)cc1 0.147 µM
COc1ccc(-c2nc(-c3cccnc3)no2)cc1OC 16.5 µM
CS(=O)(=O)Nc1ccc(C2=NN(S(C)(=O)=O)C(c3ccc4c(c3)OCO4)C2)cc1 (stereo not drawn) 4.65 µM
CC(C)(C)c1ccc(C(=O)Nc2ccccc2Cl)cc1 0.826 µM
CCOC(=O)c1cc(C(=O)Nc2ccccc2F)nn1C 1.85 µM
C/C(=N/NC(=O)c1ccoc1C)c1ccc(NC(=O)C2CCCC2)cc1 1.31 µM
Cc1nc2ccc(NC(=O)c3cccs3)cc2s1 3.69 µM
CCn1c(SCc2ccccc2Cl)nc2ccccc21 13.1 µM
COc1cccc(-c2cc(C(=O)NC3CCCCC3)no2)c1 2.07 µM
CC(=O)C(C)Oc1ccc2c3c(c(=O)oc2c1C)CCCC3 (stereo not drawn) 16.5 µM
Cc1ccc(C(=O)Nc2cccnc2Cl)cc1Cl 3.69 µM
O=C(N/N=C\C=C\c1ccco1)c1cc(-c2ccc3ccccc3c2)n[nH]1 4.14 µM
CSc1ccc(/C=N/NC(=O)c2cccs2)cc1 1.31 µM
Nc1cc([N+](=O)[O-])cc2oc(-c3ccccc3)cc12 14.7 µM
O=[N+]([O-])c1ccc(Cc2nnc(-c3ccc(F)cc3)o2)cc1 0.826 µM
CN(C)c1ccc(/C=C(\C#N)c2nc3ccccc3c(=O)[nH]2)cc1 0.131 µM
COc1ccc2cc(-c3ccccc3)ncc2c1 0.369 µM
Cn1c(SCc2ccc(C#N)cc2Cl)nc2ccccc21 4.65 µM
COc1ccc(CNc2ncccc2[N+](=O)[O-])cc1 18.5 µM
c1ccn(-c2ccc(-c3ccn[nH]3)cc2)c1 6.56 µM
O=C(Nc1cccnc1Cl)c1cc(-c2cccc(O)c2)on1 18.5 µM
CCOC(=O)c1c(-c2ccccc2)cn2c(C)cc(C)nc12 5.85 µM
COc1ccc(CNC(=O)CN2C(=O)CC(c3ccc(C)c(C)c3)=Nc3ccccc32)cc1 11.7 µM
O=C(COc1ccc2c(c1)OCO2)Nc1ccccc1C(F)(F)F 16.5 µM
COc1ccc(NC(=S)Nc2ncccc2C)cc1OC 5.21 µM
CCOC(=O)CCSc1nc(C)c2cc(C)ccc2n1 10.4 µM
Cc1ccccc1-n1c(C)cc(/C=N/Nc2ccc([N+](=O)[O-])cn2)c1C 3.69 µM
CCCn1c(C)cc(/C=C(\C#N)C(=O)OCC(=O)Nc2cc(OC)c(OC)c(OC)c2)c1C 16.5 µM
CCOC(=O)c1c(C)nc(-c2ccccc2)nc1N 4.65 µM
COc1ccc(-c2nc(-c3ccncc3)no2)cc1OC 4.65 µM
COc1ccc(-c2noc(-c3ccco3)n2)cc1OC 1.65 µM
COc1cc(/C=N/NC(=O)c2cccs2)ccc1O 10.4 µM
Cc1ccc(/C=N/NC(=O)c2ccoc2C)o1 16.5 µM
COc1ccccc1Nc1ccc(Nc2ccccc2OC)nn1 7.36 µM
CCOC(=O)c1cc(C(=O)Nc2ccc(C)c(F)c2)nn1C 4.65 µM
Cc1nc2ccc(NC(=O)N(C)c3ccccc3)cc2s1 9.27 µM
COc1ccccc1NC(=O)COc1ccc2c(c1)OCO2 7.36 µM
Cc1ccc(OCc2ccc(Br)cc2)c([N+](=O)[O-])n1 2.61 µM
COC1=C/C(=C/c2c(O)c(C#N)c3ccccn23)C=CC1=O 11.7 µM
O=C(/C(C=Nc1ccc(F)cc1)=C(/O)c1ccco1)C(F)(F)F 4.14 µM
O=C(COc1ccc2c(c1)OCO2)Nc1cccc(F)c1 8.26 µM
Cc1nc(NC(=O)/C=C/c2ccccc2)sc1C(=O)N(C)C 13.1 µM
O=C(NCCc1c[nH]c2ccccc12)c1cnc2sccn2c1=O 3.29 µM
c1ccc2sc(-c3ccncc3)nc2c1 6.56 µM
CCOC(=O)c1ccc(NC(=O)C(CC)Sc2nc3ncccc3o2)cc1 (stereo not drawn) 4.65 µM
O=C(NC1CCCCCC1)c1cc2c(=O)n3ccccc3nc2s1 10.4 µM
Cc1ccc(-c2nc(C#N)c(NCC3CCCO3)o2)cc1 (stereo not drawn) 13.1 µM
CC(C)C1COC(c2cccc3ccccc23)=N1 (stereo not drawn) 6.56 µM
CCOc1ccc(C2=NC(c3ccc(OC)cc3)=Nc3ccc(Cl)cc3N2)cc1 18.5 µM
COc1ccc(/C=C2/CCc3ccccc3C2=O)cc1OC 18.5 µM
O=C(CCCn1c(=O)c2cccn2c2ccccc21)NCCc1ccc(Cl)cc1 1.47 µM
Fc1ccc(-c2cc(-c3nc(-c4ccccc4)no3)[nH]n2)cc1 5.85 µM
CC1CCN(C(=O)c2cc3c(=O)n4ccccc4nc3s2)CC1 14.7 µM
COc1ccc(Oc2nnc(C)c3ccccc23)cc1 4.14 µM
Cc1cc(C(=O)CN2C(=O)NC3(CCCCC3C)C2=O)c(C)n1Cc1cccs1 (stereo not drawn) 5.21 µM
Cc1ccsc1C(=O)Nc1ccc(OCc2ccccc2)cc1 1.65 µM
Cc1cn2c(=O)cc(COC(=O)c3cccc(NC(=O)COc4ccccc4Cl)c3)nc2s1 0.329 µM
Cc1cccc(NC(=O)c2cc3ccccc3oc2=O)c1 0.329 µM
Clc1ccc(N/N=C/c2ccncc2)cc1Cl 8.26 µM
O=C(Nc1ccc(Cl)cc1)OCc1ccccn1 5.85 µM
C/C(=N\NC(=O)c1ccoc1C)c1ccc(Br)s1 11.7 µM
Cn1c(NC(=O)c2cccc(Cn3cc(Cl)cn3)c2)nc2ccccc21 4.65 µM
Cc1ccc(-n2nnc(-c3cccnc3Cl)n2)cc1 0.521 µM
Cc1ccc(NC(=S)c2ccccc2)cc1 4.14 µM
C/C(=N\Nc1nncc2ccccc12)c1ccc(OCC(=O)N(C)C)cc1 4.65 µM
c1ccc(Cc2nnc3sc(-c4ccc5c(c4)OCCO5)nn23)cc1 14.7 µM
COc1ccc(OCCSc2nc(N)cc(N)n2)cc1 3.29 µM
Cc1ccc(NC(=O)NCc2c(C)nn(C)c2C)cc1Cl 5.21 µM
COc1ccc(NC(=S)c2ccc(N(C)C)cc2)cc1 1.17 µM
Cn1c(CNc2ccc(O)cc2)nc2ccccc21 16.5 µM
COc1cccc(C(=O)Nc2ccc3c(c2)OCO3)c1OC 2.07 µM
CCCc1cc(C(=O)Nc2ccc(CC)cc2)no1 5.21 µM
Cc1ccc(Oc2ncnc3sccc23)cc1 14.7 µM
Nc1nc(Nc2cccc(Cl)c2)nc(NCc2ccco2)c1[N+](=O)[O-] 13.1 µM
Cc1nn(C)cc1/C=C/C(=O)c1cccs1 13.1 µM
Cn1cccc1/C=C1\SC(=O)N(c2ccccc2)C1=O 0.927 µM
O=C(O)c1cccc(N/N=C/c2cccnc2)c1 2.93 µM
S=C(Nc1ccccc1)c1nc2ccccc2s1 2.07 µM
c1ccc(NCC2OCc3ccccc3CO2)cc1 4.65 µM
